Experimental findings from article PMC5836133, “The intracellular immune receptor Rx1 regulates the DNA-binding activity of a Golden2-like transcription factor” are described below.

Over roughly 16,000 sequences, “e-score” has its median near -0.044; the highest 2% begin near 0.38. What follows is part of a selection rich in the highest values, with near analogues and random picks from the rest.

The experiment addresses T1, GST-NbGlk1(82-244) (Nicotiana benthamiana).
T1 chain: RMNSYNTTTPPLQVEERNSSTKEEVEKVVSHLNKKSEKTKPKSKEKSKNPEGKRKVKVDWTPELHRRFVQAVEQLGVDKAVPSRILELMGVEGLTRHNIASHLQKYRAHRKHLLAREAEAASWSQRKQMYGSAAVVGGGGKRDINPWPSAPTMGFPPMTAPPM
In words: protein-binding microarray; NbGlk1 is a Golden2-like transcription factor of Nicotiana benthamiana; high values mean tight binding. The note with it: protein: recombinant; tags: GST (pTH6838); dsDNA, one strand shown.
For the sequence ATATCTGG, the binding signal was 0.401 ± 0.00925 E-score. With ATATTCCA, the binding signal turned out to be 0.326 ± 0.0114 E-score. Under AATCTGGA stands 0.452 ± 0.00746 E-score; under AGATCGCA, 0.396 ± 0.016 E-score; under ATTTTTTG, 0.315 ± 0.021 E-score. As for AGCAATCA, the binding signal turned out to be 0.321 ± 0.00992 E-score. Take ACGTATCG: the binding signal stood at 0.2234 ± 0.00122 E-score.

For ATCTGAGG, the binding signal was determined as 0.265 ± 0.031 E-score. Turning to AGATCTAA, the binding signal turned out to be 0.303 ± 0.0304 E-score. On to AATATCGG, for which the binding signal was found to be 0.371 ± 0.0225 E-score. Turning to AGATCGCG, the binding signal amounted to 0.464 ± 0.00467 E-score. Under ACACAATC stands 0.39 ± 0.0203 E-score; under AGAATTTA, 0.222 ± 0.00311 E-score. On to ATCGTAAC, for which the binding signal worked out at 0.244 ± 0.00995 E-score. Take ACGATTCT: the binding signal came out at 0.362 ± 0.0226 E-score. With AGGATCCG, the binding signal stood at 0.26 ± 0.0521 E-score.

Turning to CACTGATA, the binding signal turned out to be 0.208 ± 0.181 E-score. The value for ATTTCACA was 0.304 ± 0.0596 E-score; that for CAATCTTC was 0.294 ± 0.0422 E-score. As for ATATCCGC, the binding signal stood at 0.4112 ± 0.0033 E-score.

For ATCGCAAT, the binding signal came to 0.397 ± 0.0277 E-score.

Turning to AAGGATAT, the binding signal was determined as 0.387 ± 0.00749 E-score. Take AATCCACC: the binding signal was 0.382 ± 0.0151 E-score.

With AATCAAAT, the binding signal came out at 0.297 ± 0.0152 E-score.

As to ATTCGGGA, the binding signal was found to be 0.286 ± 0.0532 E-score. Consider ATTTGTTA, for which the binding signal stood at 0.237 ± 0.0814 E-score. For CAATCCTC, the binding signal was 0.269 ± 0.0948 E-score. For the sequence AAATCCTT, the binding signal is 0.392 ± 0.0185 E-score.

Take AATCATCA: the binding signal is 0.212 ± 0.0286 E-score. Regarding ATCTTAGC, the binding signal was 0.246 ± 0.0788 E-score. The value for AAGATCTG was 0.362 ± 0.0161 E-score; that for ACAAGATC was 0.2947 ± 0.00243 E-score. Turning to ACAGATTC, the binding signal is 0.429 ± 0.0275 E-score. For the sequence ATTCTCGC, the binding signal turned out to be 0.232 ± 0.00302 E-score. For ATAAGATC, the binding signal was determined as 0.33 ± 0.000581 E-score.

Regarding AGTATCGG, the binding signal amounted to 0.202 ± 0.042 E-score.

For ATTTCGGG, the binding signal is 0.27 ± 0.0618 E-score. On to AAATCCCC, for which the binding signal worked out at 0.368 ± 0.0151 E-score.

In the case of AATCGTCT, the binding signal was found to be 0.277 ± 0.0759 E-score. Regarding AATCCCTA, the binding signal amounted to 0.281 ± 0.0127 E-score. In the case of ATCTCGCA, the binding signal was determined as 0.324 ± 0.0204 E-score.

AAATCAGA: the binding signal is 0.315 ± 0.029 E-score.

On to AATATTTC, for which the binding signal is 0.34 ± 0.0237 E-score. AGAATCTA: the binding signal is 0.48 ± 0.00879 E-score. As for AAATACGC, the binding signal is 0.2039 ± 0.00167 E-score. Turning to AGGGAATC, the binding signal was determined as 0.477 ± 0.0128 E-score. On to AAAAATCC, for which the binding signal is 0.437 ± 0.00502 E-score. For the sequence AGATCCCT, the binding signal was 0.298 ± 0.00953 E-score. The value for ATTGCTAC was 0.23 ± 0.0982 E-score; that for CAGATCTC was 0.423 ± 0.0294 E-score. The value for AATCACCA was 0.26 ± 0.00706 E-score; that for AGAATTTC was 0.267 ± 0.0165 E-score; that for AATTGCGC was 0.227 ± 0.0136 E-score. The value for AATCAACT was 0.274 ± 0.00959 E-score; that for ATCACACA was 0.274 ± 0.0193 E-score; that for AAATCGCG was 0.4246 ± 0.00159 E-score.

With ATCCGCAA, the binding signal came to 0.325 ± 0.0306 E-score. Turning to ATCTGAAT, the binding signal is 0.319 ± 0.0412 E-score. On to ATTACCAC, for which the binding signal was found to be 0.255 ± 0.0899 E-score. As to AATCTCCA, the binding signal was 0.389 ± 0.05 E-score. For ATCTCCGC, the binding signal came to 0.293 ± 0.0913 E-score.

Take AGATACCA: the binding signal was determined as 0.204 ± 0.131 E-score. In the case of ATGCAATC, the binding signal worked out at 0.4516 ± 0.0024 E-score. For the sequence ATTTGCGA, the binding signal amounted to 0.294 ± 0.051 E-score. Turning to ATGGTAAT, the binding signal is 0.305 ± 0.00923 E-score. On to AAATCAGC, for which the binding signal was 0.363 ± 0.0041 E-score. For the sequence ATTCTTAG, the binding signal stood at 0.253 ± 0.0124 E-score. AGTATTTG: the binding signal came out at 0.208 ± 0.054 E-score. In the case of ATCTGATC, the binding signal is 0.329 ± 0.0755 E-score. As for ATCTTCAA, the binding signal is 0.303 ± 0.0183 E-score.

Consider ATCCCGGA, for which the binding signal amounted to 0.308 ± 0.0187 E-score. Under ATTTTACG stands 0.213 ± 0.082 E-score; under AAAATTTC, 0.276 ± 0.00552 E-score.

Consider AGTAAGAA, for which the binding signal amounted to 0.214 ± 0.0216 E-score. Under AATTAGAT stands 0.224 ± 0.00637 E-score. With ATATCCAT, the binding signal amounted to 0.43 ± 0.00596 E-score. Under ACAAGATA stands 0.322 ± 0.00757 E-score; under ATATCTCG, 0.435 ± 0.0109 E-score. In the case of AATCGAAG, the binding signal stood at 0.285 ± 0.0157 E-score. For the sequence AGATTCGC, the binding signal stood at 0.482 ± 0.00816 E-score. Regarding ACAGAAAT, the binding signal worked out at 0.248 ± 0.0234 E-score. Turning to AAATCCCA, the binding signal came to 0.4 ± 0.00412 E-score. Turning to ATTTCGTA, the binding signal is 0.399 ± 0.0199 E-score. For ATAGATTA, the binding signal is 0.339 ± 0.0049 E-score.

For CACAAATC, the binding signal worked out at 0.274 ± 0.0179 E-score. For AAGAATAT, the binding signal turned out to be 0.331 ± 0.00702 E-score. In the case of ATCCTCGA, the binding signal stood at 0.224 ± 0.0852 E-score.

For the sequence ATTTTCGA, the binding signal came to 0.266 ± 0.0802 E-score. On to ACAATCGA, for which the binding signal worked out at 0.201 ± 0.0349 E-score. For the sequence AGGCAAAT, the binding signal is 0.238 ± 0.00762 E-score. ATATCGCG: the binding signal was 0.415 ± 0.00817 E-score. Take ATATCCCG: the binding signal amounted to 0.317 ± 0.0686 E-score.

In the case of ATCTCTGG, the binding signal was 0.205 ± 0.0181 E-score.

On to ATCTACAC, for which the binding signal turned out to be 0.34 ± 0.0325 E-score. Consider AAATATAA, for which the binding signal is 0.208 ± 0.0739 E-score. For the sequence ACAGATTG, the binding signal is 0.359 ± 0.0598 E-score. Consider ATCACATA, for which the binding signal was 0.212 ± 0.0312 E-score. ATTATAAG: the binding signal came out at 0.253 ± 0.0219 E-score. Consider CAAGATTA, for which the binding signal was determined as 0.314 ± 0.00322 E-score.

Consider AATAGGAT, for which the binding signal came out at 0.218 ± 0.15 E-score. Take ATAATCCG: the binding signal worked out at 0.337 ± 0.0347 E-score.

Take ATCGGCAA: the binding signal was determined as 0.216 ± 0.00468 E-score. For the sequence AGATACGA, the binding signal was 0.332 ± 0.0469 E-score.

As to ATCCGCCA, the binding signal came to 0.254 ± 0.0406 E-score. Consider AGCGATTC, for which the binding signal worked out at 0.253 ± 0.0595 E-score.

With ATTCCTTA, the binding signal is 0.228 ± 0.0221 E-score. Turning to ATCTAATG, the binding signal stood at 0.243 ± 0.0558 E-score. In the case of AACACAAT, the binding signal was determined as 0.213 ± 0.0479 E-score.

ATCTGATA: the binding signal amounted to 0.345 ± 0.00479 E-score.
